Measurements taken from article PMC11006913.
Numbering of substitutions follows the chain as printed.

What follows are sequences tested against CRX (Homo sapiens, UniProt O43186 26-111) (assay: PBM; 200 nM protein, PBS). Settings: dsDNA, one strand shown.
Sequence of CRX (Homo sapiens, UniProt O43186 26-111) (O43186 26-111): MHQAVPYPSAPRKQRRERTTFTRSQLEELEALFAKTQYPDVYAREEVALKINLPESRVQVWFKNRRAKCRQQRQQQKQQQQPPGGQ

| Sequence | binding signal |
| --- | --- |
| CGTATACG | 8.46 upbm affinity estimate (log intensity, higher = more binding, comparable within an allelic series) |
| AGAATCCC | 10.2 upbm affinity estimate (log intensity, higher = more binding, comparable within an allelic series) |
| AGATTAGG | 12.7 upbm affinity estimate (log intensity, higher = more binding, comparable within an allelic series) |
| GCAACCGC | 8.47 upbm affinity estimate (log intensity, higher = more binding, comparable within an allelic series) |
| AAATCCAA | 11.2 upbm affinity estimate (log intensity, higher = more binding, comparable within an allelic series) |
| GGTGCTTA | 11 upbm affinity estimate (log intensity, higher = more binding, comparable within an allelic series) |
| GATTATCC | 12.9 upbm affinity estimate (log intensity, higher = more binding, comparable within an allelic series) |
| CGCTAATC | 12.8 upbm affinity estimate (log intensity, higher = more binding, comparable within an allelic series) |
| CGTTCTAC | 8.44 upbm affinity estimate (log intensity, higher = more binding, comparable within an allelic series) |
| CGACGGAC | 8.32 upbm affinity estimate (log intensity, higher = more binding, comparable within an allelic series) |
| GGGTGGCA | 8.24 upbm affinity estimate (log intensity, higher = more binding, comparable within an allelic series) |
| CCACCGAG | 8.14 upbm affinity estimate (log intensity, higher = more binding, comparable within an allelic series) |
| ACTGGACC | 8.04 upbm affinity estimate (log intensity, higher = more binding, comparable within an allelic series) |
| CGAGTGCG | 8.19 upbm affinity estimate (log intensity, higher = more binding, comparable within an allelic series) |
| ATAAAACC | 10.7 upbm affinity estimate (log intensity, higher = more binding, comparable within an allelic series) |
| AGAGAGAC | 8.36 upbm affinity estimate (log intensity, higher = more binding, comparable within an allelic series) |

| Sequence | binding signal |
| --- | --- |
| CTTAAGCC | 12.7 upbm affinity estimate (log intensity, higher = more binding, comparable within an allelic series) |
| CCGAACCG | 8.21 upbm affinity estimate (log intensity, higher = more binding, comparable within an allelic series) |
| GCAGATCA | 10.3 upbm affinity estimate (log intensity, higher = more binding, comparable within an allelic series) |
| GATTATAA | 12.7 upbm affinity estimate (log intensity, higher = more binding, comparable within an allelic series) |
| ATAATATC | 11.2 upbm affinity estimate (log intensity, higher = more binding, comparable within an allelic series) |
| AATTCCAT | 10.2 upbm affinity estimate (log intensity, higher = more binding, comparable within an allelic series) |
| ACCCAGTG | 8.01 upbm affinity estimate (log intensity, higher = more binding, comparable within an allelic series) |
| CGCCCCTC | 8.34 upbm affinity estimate (log intensity, higher = more binding, comparable within an allelic series) |
| AGGCTTAA | 12.8 upbm affinity estimate (log intensity, higher = more binding, comparable within an allelic series) |
| GGGCTTAA | 12.7 upbm affinity estimate (log intensity, higher = more binding, comparable within an allelic series) |
| AGATTAAC | 12.9 upbm affinity estimate (log intensity, higher = more binding, comparable within an allelic series) |
| CCGGATAA | 11.5 upbm affinity estimate (log intensity, higher = more binding, comparable within an allelic series) |
| GTAATCCA | 12.9 upbm affinity estimate (log intensity, higher = more binding, comparable within an allelic series) |
| CATGACAG | 8.34 upbm affinity estimate (log intensity, higher = more binding, comparable within an allelic series) |
| CTGGTCGA | 8.44 upbm affinity estimate (log intensity, higher = more binding, comparable within an allelic series) |
| CCTCGCCC | 8.43 upbm affinity estimate (log intensity, higher = more binding, comparable within an allelic series) |

Each sequence was assayed against T1, NKX2-4 (Homo sapiens, UniProt Q9H2Z4 175-261, P217L) (assay: PBM; 200 nM protein, PBS). Settings: dsDNA, one strand shown.
T1 sequence: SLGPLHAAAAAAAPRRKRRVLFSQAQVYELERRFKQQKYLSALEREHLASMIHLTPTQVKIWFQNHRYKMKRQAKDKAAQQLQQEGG

| Sequence | binding signal |
| --- | --- |
| GCTGCCGA | 9.14 upbm affinity estimate (log intensity, higher = more binding, comparable within an allelic series) |
| CACCGCGG | 9.48 upbm affinity estimate (log intensity, higher = more binding, comparable within an allelic series) |
| AGAGGGCC | 11.7 upbm affinity estimate (log intensity, higher = more binding, comparable within an allelic series) |
| CAGTCCCG | 9.58 upbm affinity estimate (log intensity, higher = more binding, comparable within an allelic series) |
| CCCTGCGC | 9.21 upbm affinity estimate (log intensity, higher = more binding, comparable within an allelic series) |
| CTGGGGGC | 9.39 upbm affinity estimate (log intensity, higher = more binding, comparable within an allelic series) |
| GCGCCGCC | 9.93 upbm affinity estimate (log intensity, higher = more binding, comparable within an allelic series) |
| GCGACCGC | 9.58 upbm affinity estimate (log intensity, higher = more binding, comparable within an allelic series) |

These sequences were tested against HOXB9 (Homo sapiens, UniProt P17482 171-250, T197M) (assay: PBM; 200 nM protein, PBS). Settings: dsDNA, one strand shown.
Sequence of HOXB9 (Homo sapiens, UniProt P17482 171-250, T197M) (P17482 171-250 T197M): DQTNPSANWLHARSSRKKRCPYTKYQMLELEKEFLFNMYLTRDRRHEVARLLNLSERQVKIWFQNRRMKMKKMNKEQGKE

| Sequence | binding signal |
| --- | --- |
| CACCGCGG | 8.56 upbm affinity estimate (log intensity, higher = more binding, comparable within an allelic series) |
| AGAGGGCC | 8.51 upbm affinity estimate (log intensity, higher = more binding, comparable within an allelic series) |
| CTGGGGGC | 8.38 upbm affinity estimate (log intensity, higher = more binding, comparable within an allelic series) |
| GCGCCGCC | 8.49 upbm affinity estimate (log intensity, higher = more binding, comparable within an allelic series) |

What follows are sequences tested against T2, NKX2-4 (Homo sapiens, UniProt Q9H2Z4 175-261, T231S) (assay: PBM; 200 nM protein, PBS). Settings: dsDNA, one strand shown.
T2 sequence: T1 sequence with L43P, T57S

| Sequence | binding signal |
| --- | --- |
| GCTGCCGA | 9.11 upbm affinity estimate (log intensity, higher = more binding, comparable within an allelic series) |
| CACCGCGG | 9.5 upbm affinity estimate (log intensity, higher = more binding, comparable within an allelic series) |
| AGAGGGCC | 12 upbm affinity estimate (log intensity, higher = more binding, comparable within an allelic series) |
| CAGTCCCG | 9.49 upbm affinity estimate (log intensity, higher = more binding, comparable within an allelic series) |
| CCCTGCGC | 9.11 upbm affinity estimate (log intensity, higher = more binding, comparable within an allelic series) |
| CTGGGGGC | 9.45 upbm affinity estimate (log intensity, higher = more binding, comparable within an allelic series) |
| GCGCCGCC | 9.45 upbm affinity estimate (log intensity, higher = more binding, comparable within an allelic series) |
| GCGACCGC | 9.41 upbm affinity estimate (log intensity, higher = more binding, comparable within an allelic series) |

What follows are sequences tested against T3, NKX2-4 (Homo sapiens, UniProt Q9H2Z4 175-261) (assay: PBM; 200 nM protein, PBS). Settings: dsDNA, one strand shown.
T3 sequence: T1 sequence with L43P

| Sequence | binding signal |
| --- | --- |
| GCTGCCGA | 9.11 upbm affinity estimate (log intensity, higher = more binding, comparable within an allelic series) |
| CACCGCGG | 9.48 upbm affinity estimate (log intensity, higher = more binding, comparable within an allelic series) |
| AGAGGGCC | 11.7 upbm affinity estimate (log intensity, higher = more binding, comparable within an allelic series) |
| CAGTCCCG | 9.67 upbm affinity estimate (log intensity, higher = more binding, comparable within an allelic series) |
| CCCTGCGC | 9.27 upbm affinity estimate (log intensity, higher = more binding, comparable within an allelic series) |
| CTGGGGGC | 9.5 upbm affinity estimate (log intensity, higher = more binding, comparable within an allelic series) |
| GCGCCGCC | 9.72 upbm affinity estimate (log intensity, higher = more binding, comparable within an allelic series) |
| GCGACCGC | 9.53 upbm affinity estimate (log intensity, higher = more binding, comparable within an allelic series) |

Each sequence was assayed against HOXB9 (Homo sapiens, UniProt P17482 171-250) (assay: PBM; 200 nM protein, PBS). Settings: dsDNA, one strand shown.
Sequence of HOXB9 (Homo sapiens, UniProt P17482 171-250) (P17482 171-250): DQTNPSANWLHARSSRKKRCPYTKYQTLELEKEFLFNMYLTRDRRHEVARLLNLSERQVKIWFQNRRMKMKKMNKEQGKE

| Sequence | binding signal |
| --- | --- |
| CACCGCGG | 8.55 upbm affinity estimate (log intensity, higher = more binding, comparable within an allelic series) |
| AGAGGGCC | 8.69 upbm affinity estimate (log intensity, higher = more binding, comparable within an allelic series) |
| CTGGGGGC | 8.3 upbm affinity estimate (log intensity, higher = more binding, comparable within an allelic series) |
| GCGCCGCC | 8.66 upbm affinity estimate (log intensity, higher = more binding, comparable within an allelic series) |

These sequences were tested against CRX (Homo sapiens, UniProt O43186 26-111, E42D) (assay: PBM; 200 nM protein, PBS). Settings: dsDNA, one strand shown.
Sequence of CRX (Homo sapiens, UniProt O43186 26-111, E42D) (O43186 26-111 E42D): as the sequence (O43186 26-111) above, with E17D counted along it

| Sequence | binding signal |
| --- | --- |
| CGTATACG | 8.43 upbm affinity estimate (log intensity, higher = more binding, comparable within an allelic series) |
| AGAATCCC | 10 upbm affinity estimate (log intensity, higher = more binding, comparable within an allelic series) |
| GCAACCGC | 8.38 upbm affinity estimate (log intensity, higher = more binding, comparable within an allelic series) |
| AAATCCAA | 11 upbm affinity estimate (log intensity, higher = more binding, comparable within an allelic series) |
| GGTGCTTA | 10.9 upbm affinity estimate (log intensity, higher = more binding, comparable within an allelic series) |
